Bioassay records (PubChem)
Hits are enriched below; roughly 6% of the tested compounds scored in any of these assays.
Tau fluor cs: counter-screen for tau fibril formation inhibitors | 280,000 tested, 0.93% active | Potency, µM (titrated, usually from 57.7 µM), for inactives: at the top dose activity change, negative = decrease | tau K18 P301L Alexa594 fluorescence, heparin fibrillization | AID 1463; note: nearly all actives have a fitted effect of over 55% in size
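Human K18 P301L tau (15 uM unlabeled plus 0.24 uM Alexa 594-labeled, final) in 100 mM sodium acetate pH 7 was mixed with compound and 20 uM heparin and incubated 6 hr at 37 C.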
VDR inh: blocks the human vitamin D receptor | VDR-SRC2-3 peptide fluorescence polarization, 2 h | 400,000 tested, 0.93% active | Potency, µM, for inactives: max response, negative = inhibition, most hits filed as inhibitors | AID 504847
Target sequence (P11473 whole entry, looked up): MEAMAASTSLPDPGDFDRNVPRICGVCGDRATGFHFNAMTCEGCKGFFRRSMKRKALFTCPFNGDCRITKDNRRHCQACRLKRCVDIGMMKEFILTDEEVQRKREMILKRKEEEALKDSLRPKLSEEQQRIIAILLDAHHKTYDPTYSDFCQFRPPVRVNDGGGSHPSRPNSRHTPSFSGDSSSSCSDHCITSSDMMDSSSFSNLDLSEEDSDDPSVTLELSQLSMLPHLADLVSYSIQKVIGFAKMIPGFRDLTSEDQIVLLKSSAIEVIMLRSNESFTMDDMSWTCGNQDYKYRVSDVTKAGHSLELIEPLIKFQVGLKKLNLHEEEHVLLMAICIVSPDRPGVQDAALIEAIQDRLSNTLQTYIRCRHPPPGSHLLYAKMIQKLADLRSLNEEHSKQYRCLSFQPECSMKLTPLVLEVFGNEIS
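The screen uses fluorescence polarization to detect compounds that interfere with recruitment of the SRC2-3 coactivator peptide to VDR; plates are read after 2 h at room temperature.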
Tau fibril ThT: tau fibrillization inhibition (ThT binding) | P10636 | recombinant tau K18 P301L (four-repeat tau fragment), heparin-induced fibrillization, ThT fluorescence | Potency, µM (top dose mostly 57.4 µM), inactives show top-dose activity, negative = inhibition, most hits filed as inhibitors | 270,000 tested, 2.1% active | AID 1460; note: nearly all actives have a fitted effect of over 55% in size
Target sequence (P10636 561-689 P618L limits assumed): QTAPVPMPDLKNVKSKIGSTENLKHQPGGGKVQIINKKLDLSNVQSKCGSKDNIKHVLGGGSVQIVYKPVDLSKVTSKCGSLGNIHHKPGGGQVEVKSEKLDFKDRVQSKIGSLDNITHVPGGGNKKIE
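In this qHTS, human K18 P301L tau is incubated with compound and heparin for 6 hr at 37 C, and Thioflavin T fluorescence then reports fibril load.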
PLK1 PBD inh: inhibitors of human PLK1 polo-box domain binding; AID 720504; P53350; 360,000 tested, 2.8% active; Potency, µM, inactives show max response, negative = inhibition, most hits filed as inhibitors; Plk1 PBD binding of FITC phosphopeptide, fluorescence polarization; note: series mostly up to about 57 µM; nearly all actives have a fitted effect of over 65% in size
Sfp PPTase inh: inhibitors of Bacillus subtilis Sfp phosphopantetheinyl transferase; Q9F4F7; Biochemical Sfp PPTase activity, qHTS; Potency, µM, inactives show largest response in the series, negative = inhibition, hits mostly inhibitors; 310,000 tested, 3.5% active; AID 1490;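 note: the enzyme is Sfp with the accession as filed and its product quenches rhodamine fluorescence; 0% = enzyme reaction without inhibitor and -100% = no enzyme wells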
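After 15 min at room temperature with compound, 15 nM Sfp received 5 uM rhodamine-CoA plus 12.5 uM BHQ-2-ybbR (50 mM Hepes pH 7.6, 10 mM MgCl2). Rate came from the fluorescence difference over 30 min, ex 525/em 598 nm.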
Tau FP inhib: blocks human tau fibril formation measured by polarization; P10636; K18 P301L tau heparin fibrillization, Alexa594 FP, 6 h; 280,000 tested, 0.39% active; Potency, µM (highest dose often 57.7 µM), without a hit: top-dose activity, negative = inhibition, actives largely listed as inhibitors; note: nearly all actives have a fitted effect of over 55% in size
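Read-out: fluorescence polarization of Alexa 594-labeled tau (0.24 uM), 555 nm excitation, 632 nm emission. Mixtures held 15 uM unlabeled K18 P301L, compound and 20 uM heparin, pH 7 acetate buffer, incubated 6 hr at 37 C.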
TbPYK confirm: confirmation of Trypanosoma brucei pyruvate kinase inhibitors; shares compounds with PLK1 PBD inh; recombinant TbPYK, Kinase-Glo ATP luminescence; Potency, µM (highest dose often 76.9 µM), for the others: top-dose activity change, negative = inhibition, usual class: inhibitors; 890 tested, 67% active; AID 720569; note: nearly all actives have a fitted effect of over 70% in size
TbPYK ADP-Glo: orthogonal confirmation of Trypanosoma brucei pyruvate kinase inhibitors; AID 720584; shares compounds with PLK1 PBD inh; recombinant TbPYK, ADP-Glo luminescence, 60 min; 890 tested, 62% active; Potency, µM (series often up to 76.9 µM), for inactives: top-dose activity change, negative = inhibition, actives largely listed as inhibitors; note: nearly all actives have a fitted effect of over 75% in size
The depositor's hits bear a star; u = inconclusive; x = no result given; [ ] = another dose, or the depositor's remark. Calls come from the whole dose curve; as a rule, active = well fitted curve in the direction sought with a large enough effect; inconclusive = small, poorly fitted or top-dose-only effect, or another doubt; inactive = no such curve, though single readings can be large; an effect the other way counts as inactive or inconclusive. Unless noted, % is set by controls: 0 for no effect and ±100 for the full control effect; potency is the fitted concentration of half-maximal effect.

SMILES	Tau fluor cs	VDR inh	Tau fibril ThT	PLK1 PBD inh	Sfp PPTase inh	Tau FP inhib	TbPYK confirm	TbPYK ADP-Glo
Cc1ccc(NC2=C(NC(=O)c3ccccc3)C(=O)c3ccccc3C2=O)cc1Cl	u	-15%	16µM*	27µM*	10µM*	u	u	u
COc1ccc2cc(CN(Cc3cccnc3)Cc3nnnn3Cc3ccccc3)c(=O)[nH]c2c1	-6%	4%	-5%	-2%	8%	3%	x	x
Cc1ccc2cc(CN(CC(C)C)C(=O)C3CCCO3)c(=O)[nH]c2c1 (stereo not given)	-8%	3%	-16%	-8%	-2%	7%	-20%	-28%
CCCCOc1ccccc1CC1C(=O)Nc2ccc(Br)cc21 (stereo not given)	u	10%	u	x	x	-8%	x	x
COC(=O)C1=C[C@@H](C(=O)OC)C2C3=C(C(=O)[C@]2(C)NC(=O)c2ccccc2)[C@H](C)[C@@H]2C(=O)N(C)C(=O)[C@@H]2[C@@H]3C1 (stereo not given in full)	x	-6%	x	x	1%	x	x	x
Cc1ccc(Cn2c(C(=O)O)c(CNC3CCCCCC3)c3ccc(C)cc32)cc1	6%	2%	-2%	x	x	14%	x	x
CC(=O)C(=Cc1ccc(C(=O)O)cc1)C(C)=O	3%	u	-3%	-9%	-2%	-8%	x	x
COc1ccc(N2C(=O)/C(=C/N(C)C)NC2=S)cc1	4%	9%	-6%	-7%	56µM*	-6%	5.6µM*	13µM*
CCn1c(CCNC(=O)c2cccs2)nnc1SCC(=O)c1ccc(OC)cc1	x	-13%	x	u	x	x	0.89µM*	14µM*
Cc1onc(-c2ccccc2Cl)c1C(=O)N1CCCc2ccccc21	-8%	-12%	-9%	-6%	14%	-4%	7.9µM*	8.9µM*
CC1=CC(=O)C=CC1=Nc1ccc(N(C)C)cc1	x	x	x	u	x	x	22µM*	-16%
CCOCCCNC(=O)c1cc2c(s1)-c1ccccc1SC2	x	u	x	27µM*	79µM*	x	10µM*	13µM*
COc1ccc(CCNC(=O)CCn2c(=O)c3cccn3c3ccc(F)cc32)cc1OC	-2%	4%	1%	x	x	1%	x	x
O=C(NCCCNC(=O)c1cccs1)c1cccs1	-3%	u	-3%	2.7µM*	-12%	-1%	-5%	-9%
CNc1ccc(Cl)cc1S(=O)(=O)c1ccccc1[N+](=O)[O-]	x	x	x	-15%	x	x	x	x
CN(NC(=S)Nc1ccc(OC(F)F)cc1)C(=S)Nc1ccc(OC(F)F)cc1	2%	5%	7%	-25%	2%	-1%	x	x
O=C(COc1ccc([N+](=O)[O-])cc1)N1CCC(c2nc3ccccc3s2)CC1	-16%	13%	-19%	x	x	5%	x	x
COc1ccc(-c2ccc3c(n2)CCCN3C[C@H](O)CN2CCCc3nc(C)c(C)cc32)cc1	-16%[11.6 µM]	x	u	x	u	3%[11.6 µM]	x	x
Cc1ccc(S(=O)(=O)N(C(=O)c2ccco2)c2cc3sc(=O)oc3c3ccccc23)cc1	u	20µM*	14µM*	-7%	8.9µM*	22µM*	-29%	u
CCOC(=O)C[C@@H]1OC[C@H](CO)N1S(=O)(=O)c1ccc(C)cc1	x	x	x	-6%	x	x	x	x
CCCCNC(=O)c1nc(-c2cccnc2OC)oc1-c1ccc(Cl)cc1	x	x	x	-10%	x	x	x	x
Cc1cccc(N(C)C(=O)CSc2nc3ncccc3o2)c1	0%	-12%	-10%	x	x	-1%	x	x
Cc1nc(SCC(=O)O)c(C#N)c(C)c1CC(=O)c1ccccc1	-2%	-11%	-7%	-19%	7%	6%	5.6µM*	11µM*
COc1cccc(C(C)=NNc2ccc([N+](=O)[O-])cc2[N+](=O)[O-])c1OC	x	x	x	-1%	x	x	x	x
O=C(NCC1CCCO1)c1sc(=S)n2c1[nH]c(=O)c1ccc(C(=O)N3CCCCC3)cc12 (stereo not given)	u	-25%	u	-19%	-9%	13%	u	u
SMILES	Tau fluor cs	VDR inh	Tau fibril ThT	PLK1 PBD inh	Sfp PPTase inh	Tau FP inhib	TbPYK confirm	TbPYK ADP-Glo
Cc1ccc(S(=O)(=O)C=CS(=O)(=O)c2ccc(C)cc2)cc1	x	x	x	2.7µM*	x	x	-61%	u
Cn1c(=S)[nH]c2scc(-c3cccs3)c2c1=O	-17%	-23%	u	u	u	11%	11µM*	14µM*
CCOC(=O)c1ccc(NC(=S)N2CCSC2c2ccc(Cl)cc2)cc1 (stereo not given)	u	-14%	-10%	-5%	16%	u	x	x
COc1ccc(CNC(=O)c2cc(-c3cccc(Cl)c3)on2)cc1	-1%	2%	-1%	x	x	-13%	x	x
O=C(Nc1ccccc1)c1nnsc1S(=O)c1ccc(Cl)cc1 (stereo not given)	3%	u	-12%	0.47µM*	7.9µM*	-9%	16µM*	14µM*
COc1ccc2cc3cc(C(=O)Nc4ccccc4C)oc3nc2c1	-25%	-14%	u	x	x	-13%	x	x
COc1ccc(-c2nc3ccccc3nc2-c2ccc(OC)cc2)cc1	x	1%	x	-14%	10%	x	x	x
Oc1cc(O)cc(/C=C/c2ccc(O)c(O)c2)c1	11µM*[quencher]	-13%	7.1µM*	-13%	40µM*	8%	11µM*	u
COc1cc(N=c2ssnc2Cl)cc(OC)c1OC	-24%	u	20µM*	0.95µM*	14µM*	u	3.5µM*	6.3µM*
CC(=O)C(Sc1nn(C)c(=S)s1)C(=O)Nc1ccccc1 (stereo not given)	-10%	79µM*	u	27µM*	40µM*	u	20µM*	28µM*
CCCN(C(=O)c1noc2c1COc1ccc(C)cc1-2)c1ccc(Cl)c(Cl)c1	-7%	16%	-2%	x	x	-8%	x	x
Cn1c(=O)c2cc(NC(=O)CCc3cccc(Cl)c3)ccc2n1Cc1cccc(C(F)(F)F)c1	x	x	x	2%	x	x	x	x
COc1ccc(Cl)c2sc(N3CCN(C(C)=O)CC3)nc12	x	0%	x	-4%	1%	x	x	x
CCOC(=O)N1CCN(S(=O)(=O)N2CCCC(C(=O)NCCc3ccc(OCC)c(OCC)c3)C2)CC1 (stereo not given)	x	-8%	x	1%	18%	x	x	x
CCN(CC)C(=S)Sc1c(-c2ccccc2)c2cc(Cl)ccc2[nH]c1=O	-29%	u	-9%	u	16µM*	-6%	u	14µM*
CCN(CC)C(=O)c1sc2nc(N3CCOCC3)c3c(c2c1N)CCCC3	-28%	-11%	u	u	45µM*	-8%	7.9µM*	4.5µM*
